Values joined by “and” are separate entries in the source; they are usually repeats but may differ in a detail not shown here. Equal entries are not always repeated.
Assays:
[1] = molecular target: Bromodomain-containing protein 4 (Homo sapiens) (UniProt O60885); conditions: Compound concentration 20.0 uM, Protein concentration 2.0 uM, Result type QC Liability
[2] = molecular target: T1, Transcription intermediary factor 1-alpha (Homo sapiens) (UniProt O15164); conditions: Compound concentration 20.0 uM, Protein concentration 2.0 uM, Result type QC Liability
T1 sequence (whole entry): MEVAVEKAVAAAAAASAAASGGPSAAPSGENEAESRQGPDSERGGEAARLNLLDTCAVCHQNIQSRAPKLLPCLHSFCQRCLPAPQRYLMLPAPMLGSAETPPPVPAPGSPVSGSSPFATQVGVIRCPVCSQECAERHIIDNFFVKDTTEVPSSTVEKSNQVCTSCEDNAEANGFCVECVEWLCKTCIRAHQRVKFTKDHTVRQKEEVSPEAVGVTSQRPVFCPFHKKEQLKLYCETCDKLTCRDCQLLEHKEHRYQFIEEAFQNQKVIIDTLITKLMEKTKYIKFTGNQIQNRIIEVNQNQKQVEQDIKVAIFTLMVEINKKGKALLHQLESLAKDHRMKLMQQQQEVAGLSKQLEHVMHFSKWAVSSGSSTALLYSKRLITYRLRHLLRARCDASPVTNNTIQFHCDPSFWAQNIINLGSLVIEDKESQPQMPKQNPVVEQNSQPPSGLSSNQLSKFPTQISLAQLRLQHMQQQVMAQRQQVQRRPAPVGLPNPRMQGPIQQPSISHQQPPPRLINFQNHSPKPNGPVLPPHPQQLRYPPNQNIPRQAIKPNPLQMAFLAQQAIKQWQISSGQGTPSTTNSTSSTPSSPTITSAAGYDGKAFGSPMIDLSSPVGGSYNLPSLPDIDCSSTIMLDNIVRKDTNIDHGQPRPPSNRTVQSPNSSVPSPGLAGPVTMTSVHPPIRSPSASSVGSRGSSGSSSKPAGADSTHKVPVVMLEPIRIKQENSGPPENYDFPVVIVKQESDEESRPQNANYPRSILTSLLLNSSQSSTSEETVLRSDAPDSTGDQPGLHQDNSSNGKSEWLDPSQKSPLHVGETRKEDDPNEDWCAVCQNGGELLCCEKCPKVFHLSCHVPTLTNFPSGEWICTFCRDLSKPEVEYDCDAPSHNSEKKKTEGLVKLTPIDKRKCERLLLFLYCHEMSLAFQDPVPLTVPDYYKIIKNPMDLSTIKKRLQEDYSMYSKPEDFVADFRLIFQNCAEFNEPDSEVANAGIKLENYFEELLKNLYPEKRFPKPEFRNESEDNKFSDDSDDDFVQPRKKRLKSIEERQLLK

COc1cc(C)c(S(=O)(=O)N(C)CCOCC(=O)N(C)[C@H]2CCC[C@@H](N3CCN(C)CC3)C2)c(C)c1
ΔTm [1]: -1.54 °C | ΔTm [2]: 0.17 °C

Cc1ccccc1Oc1cc(-n2c(=O)cc(C(F)(F)F)[nH]c2=O)c2ccccc2c1Cl
ΔTm [1]: -1.47 °C | ΔTm [2]: -0.87 °C

Cc1ncsc1-c1ccc(CNC(=O)[C@@H]2C[C@H](O)CN2C(=O)[C@@H](NC(=O)C2(F)CC2)C(C)(C)C)c(OCCOc2ccc(CN3CCN(c4cc(-c5ccccc5O)nnc4N)CC3)cc2)c1 (relative stereo)
ΔTm [1]: 14.5 °C | ΔTm [2]: 1.57 °C

Cc1csc(S(=O)(=O)N(CC(C)C)c2cc3c(cc2OCc2ccc(C(=O)O)cc2)CCC3)n1
ΔTm [1]: -0.64 °C | ΔTm [2]: -0.15 °C

CCCCC[C@@](C)(O)/C=C/[C@H]1C(=O)CC(O)C1C/C=C\CCCC(=O)O (stereo partly drawn)
ΔTm [1]: -1.7 °C | ΔTm [2]: -0.59 °C

CC(=O)c1c(C)c2cnc(Nc3ccc(N4CCNCC4)cn3)nc2n(C2CCCC2)c1=O
ΔTm [1]: -1.52 °C and 0.07 °C | ΔTm [2]: -1.97 °C and -2.09 °C

CCN(C)C(=O)c1ccc2c(c1)NC(=O)/C2=C(\NC1CCN(C)CC1)c1ccccc1
ΔTm [1]: 0.55 °C | ΔTm [2]: 0.21 °C

COc1cc(-c2cn(C)c(=O)c3cnccc23)cc(OC)c1CN(C)C
ΔTm [1]: -0.83 °C | ΔTm [2]: 0.37 °C

CC(C)(O)c1coc(S(=O)(=O)NC(=O)Nc2c3c(cc4c2CCC4)CCC3)c1
ΔTm [1]: -0.92 °C | ΔTm [2]: -0.55 °C

CC(C)[C@H](CO)Nc1nc(Nc2ccc(C(=O)O)c(Cl)c2)c2ncn(C(C)C)c2n1
ΔTm [1]: 0.61 °C | ΔTm [2]: -2.66 °C

COc1ccc(CC[C@@H](OC(=O)[C@@H]2CCCCN2C(=O)[C@H](c2cc(OC)c(OC)c(OC)c2)C2CCCCC2)c2cccc(OCCN3CCOCC3)c2)cc1OC
ΔTm [1]: -4.68 °C | ΔTm [2]: -1.51 °C

COc1cc2nc([C@@H]3CCCS(=O)(=O)C3)n(C)c2cc1NC(=O)c1cccc(C(C)(F)F)n1
ΔTm [1]: 0.39 °C | ΔTm [2]: 0.7 °C

CCCN1C(=O)c2ccc(Cl)cc2Nc2ncccc21
ΔTm [1]: 0.34 °C | ΔTm [2]: 0.51 °C

CCCS(=O)(=O)Nc1ccc(F)c(Nc2ncnc3cnc(-n4cnc(C)c4)nc23)c1F
ΔTm [1]: -2.57 °C | ΔTm [2]: -1.9 °C

CCOC(=O)c1ccc(CN(Cc2ccc(-c3cccc(S(C)(=O)=O)c3)cc2)S(=O)(=O)c2c(C)cc(C)cc2C)o1
ΔTm [1]: -4.78 °C | ΔTm [2]: 0.5 °C

COc1cc(C(=O)NCCOCCOCCOCCC(=O)Nc2cccc3c2C(=O)N(C2CCC(=O)NC2=O)C3=O)ccc1Nc1ncc(C(F)(F)F)c(Oc2cccc3c2C(=O)CC3)n1 (stereo not drawn)
ΔTm [1]: -4.34 °C | ΔTm [2]: 0.52 °C

Cc1nsc(Nc2cnc(C(F)(F)F)cn2)c1C(=O)Nc1ccc(O[C@H]2CCCN(CC(F)(F)F)C2)nc1
ΔTm [1]: 1.66 °C | ΔTm [2]: -2.89 °C

CN(C(=O)c1ccccc1)c1ccc2c(c1)[nH]/c(=N\C(=O)c1ccc(Br)s1)n2CCC(N)=O
ΔTm [1]: -2.77 °C | ΔTm [2]: -1.25 °C

CNc1ncc2cc(-c3ccc(-c4ncccc4F)cc3Cl)c(=O)n(C[C@H]3OC[C@H](N)CO3)c2n1
ΔTm [1]: -2.59 °C | ΔTm [2]: -3.59 °C
